# Measured values published in PubChem BioAssay (NCI).
# This is part of a sample that, as a whole, favours compounds with a hit. Of some 83,000 tested, about 20% had one in any assay.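 Negative percent growth values reflect cell death: -40 means 40% of the cells present at the start died, and -100 means all died.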 A number with no mark means an inactive call. Activity calls are given as the source filed them. The calls were made as follows: active = growth percent below 10; inactive = the rest.
# Assays:
# Assay in all cases: NCI-60 one-dose screen, 48 h (100 = growth as untreated, 0 = no growth, -100 = all killed)
# Details in all cases: 10 µM
# HT29 colon = system: HT29 colon
# SNB-75 CNS = system: SNB-75 CNS
# SNB-19 CNS = system: SNB-19 CNS
# U251 CNS = system: U251 CNS
# PC-3 prostate = system: PC-3 prostate
# SK-MEL-5 melanoma = system: SK-MEL-5 melanoma
# UACC-62 melanoma = system: UACC-62 melanoma
# LOX IMVI melanoma = system: LOX IMVI melanoma
# SK-MEL-28 melanoma = system: SK-MEL-28 melanoma
Compound,growth (HT29 colon),growth (SNB-75 CNS),growth (SNB-19 CNS),growth (U251 CNS),growth (PC-3 prostate),growth (SK-MEL-5 melanoma),growth (UACC-62 melanoma),growth (LOX IMVI melanoma),growth (SK-MEL-28 melanoma)
CC1=C(N2CCOCC2)C(N2CCOCC2)=C(C)C(=O)C1=O,111%,97.4%,103%,101%,104%,99.2%,109%,101%,106%
CCCCCCCCCCCCCCCC(=O)OC1[C@@H](OC(=O)CCCCCCCCCCCCCCC)[C@@H](C(=O)N[C@@H](CCCCN)C(=O)OC)O[C@H]1n1cnc2c(=O)[nH]c(NC(=O)C(C)C)nc21 (stereo not given in full),98.2%,94.1%,93.5%,90.2%,103%,101%,111%,93.5%,113%
COc1ccc(C2=Nc3c(C)nn(-c4ccccc4)c3NC(c3ccc(Oc4ccnc5cc(Cl)ccc45)c(OC)c3)C2)cc1 (stereo not given),56.2%,62.3%,78.6%,86.7%,54.8%,89.4%,75.9%,89.3%,95.1%
CCOC(=O)C(NC(=O)C(Cl)Cl)C(O)c1ccccc1 (stereo not given),107%,91.3%,101%,101%,-0.104% (active),91.4%,94.2%,99.9%,144%
O=C(NN1C(=O)CSC1c1ccc(Cl)cc1)c1cccnc1 (stereo not given),109%,110%,113%,99.5%,93.6%,102%,125%,102%,
COc1ccc(-c2nc(-c3nc4ccc(OC)cc4[nH]3)cc3c2[nH]c2ccccc23)cc1,17.4%,67.3%,37.5%,14.3%,25.8%,49.9%,50%,27.2%,47.7%
CNc1ncc(-c2ccc(C(F)(F)F)cc2)c(NC2CCCCCC2)n1,56.8%,90.9%,85.2%,58.9%,61.8%,74.8%,89.9%,85.8%,88%
O=S(=O)(NCCNc1nccc(-c2c(-c3ccc(F)cc3)nc3sccn23)n1)c1ccc2ccccc2c1,44.9%,79.3%,105%,71%,73.4%,69.2%,71.7%,71.3%,93%
O=C1OCC2=C1C(c1cccc(Cl)c1)c1cc3c(cc1N2CCO)CCC3 (stereo not given),-9.18% (active),40.5%,29.8%,3.51% (active),20.4%,-8.14% (active),26.6%,12.6%,59.2%
O=C(/C=C/c1cc2ccccc2[nH]c1=O)c1ccc2c(c1)OCO2,85.3%,86.7%,88.4%,86.4%,77.5%,96%,90.5%,76.4%,98.6%
O=C(Nc1cccc(-n2cc(-c3ccncc3)c(-c3ccc(O)c(Cl)c3)n2)c1)c1cc(C(F)(F)F)cc(C(F)(F)F)c1,48.2%,59.4%,88.4%,33.1%,24.2%,56.4%,72.4%,37.1%,70.8%
CCOC(=O)c1ccoc1,95.1%,94.4%,97.7%,101%,99.7%,99.6%,101%,99.6%,106%
COc1ccc(-c2nn(-c3cccc(NC(=O)c4cccc(C(F)(F)F)c4)c3)cc2-c2ccncc2)cc1Cl,8.18% (active),6.59% (active),79.6%,-3.25% (active),14%,23.7%,38.2%,28.6%,40.6%
Clc1ccc(Sc2nc(NC3CC3)nc(Sc3ccc(Cl)cc3)n2)cc1,48.8%,92%,105%,80%,46.8%,87.9%,82.2%,91.3%,87.5%
COc1ccc(-c2nn(-c3cccc(NC(=O)c4ccc5c(c4)OCCO5)c3)cc2-c2ccncc2)cc1Cl,0.486% (active),2.6% (active),70.8%,-9.64% (active),10.4%,20%,34.1%,29.9%,38.3%
CCN1CCCC1CNC(=O)c1ncc(-c2ccc(C(F)(F)F)cc2)c(NC2CCCCCC2)n1 (stereo not given),11.7%,74.3%,85.2%,52.7%,58.4%,45.2%,78.3%,87.1%,81.5%
Nc1ncnc2[nH]c(=O)[nH]c12,105%,84.6%,97.5%,97.8%,201%,100%,92.3%,95.2%,107%
COc1ccc(-c2nn(-c3cccc(NC(=O)Nc4cccc(C(F)(F)F)c4)c3)cc2-c2ccncc2)cc1Cl,2.94% (active),21.5%,37.1%,-25.2% (active),3.59% (active),2.68% (active),-21.5% (active),22.6%,15.6%
COc1ccc(-c2ccc3cc(C(=O)Nc4ccc(O)c(C(=O)/C=C/c5cc(OC)c(OC)c(OC)c5)c4)ccc3c2)cc1,95.3%,94%,96.1%,92.6%,65.5%,72.6%,71.1%,81.3%,106%
CCc1ccc2c(c1)N(CCO)C1=C(C(=O)OC1)C2c1cc(OC)c(OC)c(OC)c1 (stereo not given),-24.2% (active),49.3%,21.7%,10.9%,26.9%,-14.5% (active),16.2%,25%,64.5%
COc1cc2nc(Nc3cccc(C(=O)O)c3)nc(N)c2cc1OC,103%,94.6%,102%,99%,90.4%,99.7%,90.2%,96.3%,103%
COc1ccc(-c2nn(-c3cccc(NC(=O)Nc4cc(C(F)(F)F)cc(C(F)(F)F)c4)c3)cc2-c2ccncc2)cc1Cl,-17.4% (active),6.77% (active),30.2%,-75.5% (active),-14.7% (active),-37.6% (active),7.55% (active),12.9%,-5.48% (active)
CCCCCCCCCCCCCC[n+]1ccc(C(N)=O)cc1,-28.2% (active),-24.8% (active),-58.5% (active),-100% (active),-23.3% (active),-82.8% (active),0.667% (active),-48.9% (active),43.3%
O=c1c2ccccc2nc(SCCN2CCCCC2)n1CCc1ccccc1,30.1%,87%,102%,86.7%,89.2%,76.7%,97.8%,81.6%,101%
Cc1cccc2c1O/C(=C\c1ccc([N+](=O)[O-])o1)C2=O,-67.4% (active),65%,44.2%,-19.7% (active),-36.3% (active),-83.5% (active),-58.9% (active),-83.6% (active),-56.6% (active)
COc1cc(OC)cc(-c2cncn2-c2ccc(-c3nc4cc(OC)cc(OC)c4s3)cc2)c1,36.4%,60.9%,63.6%,40.8%,34.1%,39.5%,58.8%,51.4%,82.7%
CCCCCCCNc1nc(C=O)ncc1-c1ccc(C(F)(F)F)cc1,86.8%,97%,91.1%,86.1%,79.8%,97.6%,116%,90.7%,104%
S=C1SCC(c2ccccc2)S1 (stereo not given),103%,92.2%,97.8%,95.5%,99.7%,103%,100%,103%,103%
O=C1OCC2=C1C(c1ccc(Cl)c(Cl)c1)c1cc3c(cc1N2CCO)OCCO3 (stereo not given),2.95% (active),30.3%,33.1%,18.2%,19.1%,29.9%,22.5%,44.3%,53%
